B1: TMEM61, Q8N0U2 (peptide)
chain: KVVDIPTYEEAVSFPV
NEDD4 890-928, P46934
Sequence of NEDD4 890-928, P46934 (P46934 890-928): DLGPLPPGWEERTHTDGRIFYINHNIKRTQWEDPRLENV
  selected by phage display: confidence 2 (active)

B2: PIK3R6, Q5UE93 (peptide)
chain: RFEVAPAPEPASGAQK
OXSR1 434-527, O95747
Sequence of OXSR1 434-527, O95747 (O95747 434-527): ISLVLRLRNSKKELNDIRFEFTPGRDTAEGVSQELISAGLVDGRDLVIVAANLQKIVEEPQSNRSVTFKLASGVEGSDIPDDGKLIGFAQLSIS
  selected by phage display: confidence 3 (active)

B3: TBP, P20226 (peptide)
chain: MDQNNSLPPYAQGLAS
NEDD4 890-928, P46934
  selected by phage display: confidence 2 (active)

B4: ATN1, P54259 (peptide)
chain: VSNQPPKYTQPSLPSQ
NEDD4 890-928, P46934
  selected by phage display: confidence 3 (active)
YAP1 169-207, P46937
Sequence of YAP1 169-207, P46937 (P46937 169-207): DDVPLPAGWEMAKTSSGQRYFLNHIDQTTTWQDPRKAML
  selected by phage display: confidence 2 (active)

B5: STPG4, Q8N801 (peptide)
chain: NNPVLNDLPQYMPPDF
NEDD4 890-928, P46934
  selected by phage display: confidence 3 (active)

B6: WNK1, Q9H4A3 (peptide)
chain: TKVGRFQVTTTANKVG
OXSR1 434-527, O95747
  selected by phage display: confidence 4 (active)

B7: JCAD, Q9P266 (peptide)
chain: LALSDPGLEPPVYVPP
NEDD4 890-928, P46934
  selected by phage display: confidence 3 (active)

B8: FOXP1, Q9H334 (peptide)
chain: TELQQLWKEVTSAHTA
PEX14 16-84, O75381
Sequence of PEX14 16-84, O75381 (O75381 16-84): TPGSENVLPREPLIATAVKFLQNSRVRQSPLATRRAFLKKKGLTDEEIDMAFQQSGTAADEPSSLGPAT
  selected by phage display: confidence 3 (active)

B9: GDPD4, Q6W3E5 (peptide)
chain: VVEGPWTLAALYPALP
PDCD6IP 360-702, Q8WUM4
Sequence of PDCD6IP 360-702, Q8WUM4 (Q8WUM4 360-702): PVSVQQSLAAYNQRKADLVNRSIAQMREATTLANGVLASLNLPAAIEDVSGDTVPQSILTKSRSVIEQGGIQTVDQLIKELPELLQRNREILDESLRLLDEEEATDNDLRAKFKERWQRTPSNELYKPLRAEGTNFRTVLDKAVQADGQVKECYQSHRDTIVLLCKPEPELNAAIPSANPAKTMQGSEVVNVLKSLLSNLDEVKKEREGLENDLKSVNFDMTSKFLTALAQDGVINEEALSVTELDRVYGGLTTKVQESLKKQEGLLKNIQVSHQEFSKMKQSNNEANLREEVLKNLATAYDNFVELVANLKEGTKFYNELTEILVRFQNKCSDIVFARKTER
  selected by phage display: confidence 3 (active)

B10: NFKBIL1, Q9UBC1 (peptide)
chain: ELEDEWQEVMGRFEGD
PEX14 16-84, O75381
  selected by phage display: confidence 4 (active)

B11: SLC6A11, P48066 (peptide)
chain: FYLYPDLSRLSDPQVW
PDCD6IP 360-702, Q8WUM4
  selected by phage display: confidence 3 (active)

B12: DAZAP2, Q15038 (peptide)
chain: HLPQAPPYTDAPPAYS
NEDD4 890-928, P46934
  selected by phage display: confidence 3 (active)

B13: TPCN1, Q9ULQ1 (peptide)
chain: EWYEEHAREQEQQRQL
PEX14 16-84, O75381
  selected by phage display: confidence 2 (active)

B14: CEACAM5, P06731 (peptide)
chain: FRVYPELPKPSISSNN
PDCD6IP 360-702, Q8WUM4
  selected by phage display: confidence 3 (active)

B15: FNBP4, Q8N3X1 (peptide)
chain: EMGDWQEVWDENTGAY
PEX14 16-84, O75381
  selected by phage display: confidence 3 (active)

B16: STAM, Q92783 (peptide)
chain: LYPSTSSLLTNHQHEG
PDCD6IP 360-702, Q8WUM4
  selected by phage display: confidence 3 (active)

B17: SMAD6, O43541 (peptide)
chain: LAGPESPPPPYSRLSP
NEDD4 890-928, P46934
  selected by phage display: confidence 3 (active)

B18: MIR1-1HG, Q9H1L0 (peptide)
chain: SPASWERLLAYGWSHA
PEX14 16-84, O75381
  selected by phage display: confidence 3 (active)

B19: CPEB2, Q7Z5Q1 (peptide)
chain: DSLQDSWATAAGTSRI
PEX14 16-84, O75381
  selected by phage display: confidence 3 (active)

B20: PI4K2A, Q9BTU6 (peptide)
chain: RAQPPDYTFPSGSGAH
NEDD4 890-928, P46934
  selected by phage display: confidence 2 (active)

B21: TTC31, Q49AM3 (peptide)
chain: QLWHHDYLLGHLDDEG
PEX14 16-84, O75381
  selected by phage display: confidence 2 (active)

B22: AATK, Q6ZMQ8 (peptide)
chain: SPAPTSRFSITHVSDS
OXSR1 434-527, O95747
  selected by phage display: confidence 2 (active)

B23: SLC12A3, P55017 (peptide)
chain: DATLASGRFTISTLLS
OXSR1 434-527, O95747
  selected by phage display: confidence 2 (active)

B24: TNKS1BP1, Q9C0C2 (peptide)
chain: AWIRDYSSGGSSRTLD
PEX14 16-84, O75381
  selected by phage display: confidence 2 (active)

B25: ESS2, Q96DF8 (peptide)
chain: GKMSREPPPPYVTPAT
NEDD4 890-928, P46934
  selected by phage display: confidence 4 (active)
YAP1 169-207, P46937
  selected by phage display: confidence 4 (active)

B26: GADD45GIP1, Q8TAE8 (peptide)
chain: WYPSLATMQESLRVKQ
PDCD6IP 360-702, Q8WUM4
  selected by phage display: confidence 3 (active)

B27: C11orf53, Q8IXP5 (peptide)
chain: DLHHTPGYPTPPPYPF
NEDD4 890-928, P46934
  selected by phage display: confidence 3 (active)
YAP1 169-207, P46937
  selected by phage display: confidence 3 (active)

B28: SOWAHC, Q53LP3 (peptide)
chain: SSGGGSVTLDPLEHAW
PEX14 16-84, O75381
  selected by phage display: confidence 3 (active)

B29: TONSL, Q96HA7 (peptide)
chain: HGRYAEALEQHWQELQ
PEX14 16-84, O75381
  selected by phage display: confidence 4 (active)

B30: LENG8, Q96PV6 (peptide)
chain: DWSSQYSMVAGAGREN
PEX14 16-84, O75381
  selected by phage display: confidence 3 (active)

B31: TTN, Q8WZ42 (peptide)
chain: SWNPPEYDGGAQISNY
NEDD4 890-928, P46934
  selected by phage display: confidence 2 (active)

B32: SLC12A1, Q13621 (peptide)
chain: DSVPSNTNRFQVSVIN
OXSR1 434-527, O95747
  selected by phage display: confidence 4 (active)

B33: SH3YL1, Q96HL8 (peptide)
chain: YKLYPGLSSYHERVGN
PDCD6IP 360-702, Q8WUM4
  selected by phage display: confidence 3 (active)

B34: LRRN1, Q6UXK5 (peptide)
chain: LYPPLINLWEGDSEKD
PDCD6IP 360-702, Q8WUM4
  selected by phage display: confidence 4 (active)

B35: RHBDD1, Q8TEB9 (peptide)
chain: RNSPPPYGFHLSPEEM
NEDD4 890-928, P46934
  selected by phage display: confidence 2 (active)

B36: DHX34, Q14147 (peptide)
chain: GLYPQLAVPDAFNSSR
PDCD6IP 360-702, Q8WUM4
  selected by phage display: confidence 2 (active)

B37: HSF2, Q03933 (peptide)
chain: SENESLWKEVSELRAK
PEX14 16-84, O75381
  selected by phage display: confidence 3 (active)

B38: BCORL1, Q5H9F3 (peptide)
chain: VHDAVVNDNLETIWLL
PEX14 16-84, O75381
  selected by phage display: confidence 3 (active)

B39: NUP62, P37198 (peptide)
chain: WSLELEDQERHFLQQA
PEX14 16-84, O75381
  selected by phage display: confidence 2 (active)

B40: BSN, Q9UPA5 (peptide)
chain: RDPEPPEPPTYRAQGV
NEDD4 890-928, P46934
  selected by phage display: confidence 3 (active)

B41: LMTK3, Q96Q04 (peptide)
chain: FSRFSVSPALETPGPP
OXSR1 434-527, O95747
  selected by phage display: confidence 2 (active)

B42: BAIAP2L1, Q9UHR4 (peptide)
chain: SVVIPPPDYLEALSMG
NEDD4 890-928, P46934
  selected by phage display: confidence 4 (active)
YAP1 169-207, P46937
  selected by phage display: confidence 3 (active)

B43: CBFA2T3, O75081 (peptide)
chain: HKLTEREWAEEWKHLN
PEX14 16-84, O75381
  selected by phage display: confidence 3 (active)

B44: GRSF1, Q12849 (peptide)
chain: YLEDLPPPPEYELAPS
NEDD4 890-928, P46934
  selected by phage display: confidence 2 (active)

B45: TSHZ1, Q6ZSZ6 (peptide)
chain: YPQDSLAQIKAVYANL
PDCD6IP 360-702, Q8WUM4
  selected by phage display: confidence 2 (active)

B46: TP73, O15350 (peptide)
chain: STATSPDGGTTFEHLW
PEX14 16-84, O75381
  selected by phage display: confidence 3 (active)

B47: DNAH2, Q9P225 (peptide)
chain: NWNEWKTGRFLILQTE
OXSR1 434-527, O95747
  selected by phage display: confidence 3 (active)

B48: MCC, P23508 (peptide)
chain: LGRDLYPNLAEERSRW
PDCD6IP 360-702, Q8WUM4
  selected by phage display: confidence 3 (active)

B49: UBE2L6, O14933 (peptide)
chain: KPPPYLRNLSSDDANV
NEDD4 890-928, P46934
  selected by phage display: confidence 2 (active)

B50: IRS1, P35568 (peptide)
chain: EDVKRHSSASFENVWL
PEX14 16-84, O75381
  selected by phage display: confidence 3 (active)

B51: TNRC18, O15417 (peptide)
chain: LEDVSKPPAYAYPATP
NEDD4 890-928, P46934
  selected by phage display: confidence 3 (active)

B52: SLC12A7, Q9Y666 (peptide)
chain: MPTNFTVVPVEAHADG
OXSR1 434-527, O95747
  selected by phage display: confidence 2 (active)

B53: GTPBP1, O00178 (peptide)
chain: SEQYDSLLRQMWERMD
PEX14 16-84, O75381
  selected by phage display: confidence 2 (active)

B54: WNK4, Q96J92 (peptide)
chain: SEEGKPQLVGRFQVTS
OXSR1 434-527, O95747
  selected by phage display: confidence 4 (active)

B55: AATK, Q6ZMQ8 (peptide)
chain: TPTPAPFSRFTVSPAP
OXSR1 434-527, O95747
  selected by phage display: confidence 3 (active)

B56: UVSSA, Q2YD98 (peptide)
chain: YPSLTNLKAQADTARA
PDCD6IP 360-702, Q8WUM4
  selected by phage display: confidence 2 (active)

B57: MIER2, Q8N344 (peptide)
chain: DMPFDELLALYGYEAS
PDCD6IP 360-702, Q8WUM4
  selected by phage display: confidence 2 (active)

B58: WDFY4, Q6ZS81 (peptide)
chain: TPLWEETMLKAWQHYL
PEX14 16-84, O75381
  selected by phage display: confidence 2 (active)

B59: SLC12A2, P55011 (peptide)
chain: SEEAKGRFRVNFVDPA
OXSR1 434-527, O95747
  selected by phage display: confidence 2 (active)

B60: FSD1, Q9BTV5 (peptide)
chain: DDLSVEWDAMGGKVQD
PEX14 16-84, O75381
  selected by phage display: confidence 4 (active)

B61: CAMTA1, Q9Y6Y1 (peptide)
chain: SWLASYLADADALPSA
PEX14 16-84, O75381
  selected by phage display: confidence 3 (active)

— publication PMC8769072, “Proteome‐scale mapping of binding sites in the unstructured regions of the human proteome” (Molecular Systems Biology, 2022)
